Bioassay records: PubChem BioAssay, several laboratories
CHT allo act = CHT positive allosteric modulators, primary screen, cell-based, membrane potential dye, choline EC20. High affinity choline transporter 1 (Homo sapiens), Q9GZV3. CHT-expressing cells; stronger effect = higher value; LV-AA mutant CHT in HEK293 cells. B-score at 10 µM. actives 0.49% (n = 310,000);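 active means initial fluorescence not abnormally high and integrated response B-score, plate-corrected, over 3 SD above library mean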
TMEM16A inh = TMEM16A chloride channel inhibitors, primary screen, cell-based, HTS | actives 1.2% (n = 310,000) | AID 588511, 2011 | Anoctamin-1 (Mus musculus), Q8BHY3 | HEK293 TMEM16A/YFP iodide influx fluorescence, ionomycin | normalized B-score (activity score, 25-100; higher = stronger inhibition) at 10 µM;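 active means ratio plate-corrected score three or more library SD toward inhibition, starting fluorescence score within five deviations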;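 further: score derived from kinetic fluorescence span divided by baseline fluorescence per well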
PKA-R2B activ = activators of PKA-R2B holoenzyme, primary screen, biochemical, fluorescence polarization, Cy5-IP20, human; PKA-R2B holoenzyme dissociation; R2B truncated from residue 108, S112A mutant; 0% DMSO only, 100% 113 µM cGMP; activation, % at 11.4 µM; actives 0.079% (n = 340,000); AID 504700, 2011;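 active means activation above a cutoff set at the mean over all compounds plus 3 SD, cut at about 18% in these data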;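 further: higher means more holoenzyme dissociation and a rise in polarization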
ANO1 activ = TMEM16A chloride channel activators or potentiators, primary screen, cell-based, HTS; Anoctamin-1 (Mus musculus), Q8BHY3; HEK293 TMEM16A/YFP-H148Q/I152L, iodide quench fluorescence; stronger effect = lower value; B-score at 10 µM; actives 0.3% (n = 340,000); AID 623877, 2012;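 active means fluorescence-ratio B-score plate-corrected deviation score at least 3 library SD below zero, with starting fluorescence score within 5 deviations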;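 further: channel opened by trigger with iodide after compound preincubation; score built on the fluorescence ratio of max minus min over baseline; more negative score means more quench and so TMEM16A activation or potentiation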
PKA-R1A act = activators of PKA-R1A holoenzyme, primary screen, biochemical, fluorescence polarization, Cy5-IP20, bovine R1A, mouse PKAc. cAMP-dependent protein kinase type I-alpha regulatory subunit (Bos taurus) + …. PKA-R1A dissociation; scaled: DMSO 0%, 113 µM cGMP 100%. activation, % at 11.4 µM. actives 0.083% (n = 340,000);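 active means percent activation above the mean of all tested compounds plus 3 SD, cut at about 19% in these data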;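 further: higher means more PKAc released from R1A so a rise in polarization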
CHT block = inhibitors of human choline transporter CHT. CHT-expressing cells, membrane potential dye, choline response; stronger effect = lower value. B-score at 10 µM. actives 0.86% (n = 310,000);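 active means B-score over 3 SD under the library average, and starting fluorescence ratio not unusually high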;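 further: choline stimulus applied at its EC90 after an EC20 pre-addition; B-score computed on integrated fluorescence ratio after choline addition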
CHT block conf = CHT inhibitors, confirmation, cell-based, membrane potential dye, duplicate; actives 70% (n = 2,400); CHT-expressing cells, choline membrane potential dye; LV-to-AA substituted CHT, HEK293 cells; shares compounds with CHT block; CHT activity remaining % of control (stronger effect = lower value), % at 10 µM;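 active means choline transporter activity left, mean of duplicates at 10 µM, below buffer-only control mean minus 3 SD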;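 further: depolarization triggered by choline at its EC90 following an EC20 pre-addition; 0% = hemicholinium-3 full block and 100% = buffer-only control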
HEK293 MPD ctr = membrane potential effects in parental HEK293, counter-screen for CHT inhibitor project, cell-based, membrane potential dye; shares compounds with CHT block; choline response; active = decrease or increase beyond buffer ±3SD; membrane potential ratio readout (active if shifted either direction beyond buffer ±3SD; no single direction) at 10 µM; actives 4% (n = 2,400);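 further: parental cells lack the transporter so any hit is non-specific; ratio is peak minus trough fluorescence over baseline after EC90 choline challenge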
An asterisk follows results filed as active; i = inactive; . = not tested or not shown. Hits are enriched below; roughly 2.5% of the tested compounds scored in any of these assays.

SMILES	CHT allo act	TMEM16A inh	PKA-R2B activ	ANO1 activ	PKA-R1A act	CHT block	CHT block conf	HEK293 MPD ctr
CC(C)NC(=O)c1ccc(N2CC3CC(C2)c2cccc(=O)n2C3)c([N+](=O)[O-])c1 (stereo not drawn)	i	i	-13	i	0	i	.	.
CCC(C)N1C(=O)/C(=C/c2ccc3c(c2)CCN3CCCCl)C(=O)NC1=S (stereo not drawn)	i	i	-1	i	3	-5.9*	i	i
CC(=O)O[C@@]12CO[C@@H]1C[C@@H](O)[C@@]1(C)C(=O)[C@H](O)C3=C(C)[C@@H](OC(=O)[C@H](O)[C@@H](NC(=O)c4ccccc4)c4ccccc4)C[C@@](O)([C@@H](OC(=O)c4ccccc4)C12)C3(C)C (stereo partly drawn)	i	i	-8	i	7	-5.3*	63%*	i
COc1cc(OC)c(OC)cc1CNCCc1cccc(F)c1	i	i	7	i	0	i	.	.
CC(=O)O[C@@H]1/C=C/[C@](C)(O)C[C@@H](C)C/C=C/[C@H]2[C@@H]3O[C@]3(C)[C@@H](C)[C@H]3[C@H](Cc4ccccc4)NC(=O)[C@@]312	i	i	.	.	.	-5.1*	71%*	i
CCc1c(C)nc(N)nc1N1N=C1SCCOc1ccccc1	i	i	-8	i	-7	-7.7*	12%*	i
CCNC(=S)N(C)CCc1cc2c(c(OC)c1C=C1C(=O)N(C)C(=O)N(C)C1=O)OCO2	i	i	.	i	.	i	.	.
O=[N+]([O-])c1ccc(C(c2ccc([N+](=O)[O-])cc2)c2ccc([N+](=O)[O-])cc2)cc1	.	.	2	i	-5	.	.	.
Cc1[nH]n(-c2ccccc2)c(=O)c1C(c1ccc([N+](=O)[O-])cc1)c1c(C)[nH]n(-c2ccccc2)c1=O	i	i	-10	i	3	-6.2*	36%*	i
CC(C)(C)NCC(O)c1cc(Cl)c(N)c(Cl)c1 (stereo not drawn)	i	i	-3	i	-4	-5.1*	37%*	i
Cc1cccn2c(NCC3CCCO3)c(C(C)C)nc12 (stereo not drawn)	i	i	4	i	6	i	.	.
Cn1c(=O)c2c(ncn2CCCl)n(C)c1=O	i	i	5	i	-10	i	.	.
CCOc1ccc(-n2c(O)c(C=NCCN(CC)CC)c(=O)[nH]c2=O)cc1	i	i	9	i	2	-6.3*	i	i
Cc1ccc(-c2cc(-c3ccc(C)cc3)[n+](-c3ccccc3)c(-c3ccc(C)cc3)c2)cc1	i	100*	4	i	4	-5.5*	66%*	3.5*
COc1c(/C=C2/C(=O)NC(=O)N(C)C2=O)c(CCN(C)C(=O)c2ccccc2)cc2c1OCO2	i	i	3	i	9	-6.5*	57%*	i
O=C(NC1CCCCC1)[C@@H]1CC=C[C@@H]2CCN(Cc3ccccc3)C(=O)[C@@H]21	i	i	-3	i	4	i	.	.
Nc1cccc2c1Cc1cc([N+](=O)[O-])ccc1-2	.	.	4	i	9	.	.	.
COC(=O)COc1ccc(/C=C2\C(=O)NC(=S)N(c3ccc(C)cc3)C2=O)cc1OC	i	i	-1	i	-3	i	.	.
Cc1c(C(=O)O)cc(-c2ccccc2)n1Cc1ccccc1	i	i	-14	i	-4	-6.3*	7.3%*	-35*
Cc1cccc(CCNCc2cc3cccc(C)c3[nH]c2=O)c1	i	i	2	i	-7	-12*	8.5%*	i
CN(C)c1ccc(-[n+]2c(-c3ccccc3)cc(-c3ccccc3)cc2-c2ccccc2)cc1	.	.	.	i	.	.	.	.
C[C@@H]1NCCc2cc(O)c(O)cc21	i	i	-3	i	14	i	.	.
COc1ccccc1-n1c(O)c(C=NCCN2CCNCC2)c(=O)[nH]c1=O	i	i	3	i	-3	i	.	.
CC(=O)N1N=C(c2c(O)n(C)c(=O)n(C)c2=O)CC1c1ccccc1 (stereo not drawn)	i	i	5	i	8	i	.	.
CC(C)C1C(C#N)=C(N)Oc2c1c(=O)oc1ccccc21 (stereo not drawn)	.	.	2	.	-2	.	.	.
SMILES	CHT allo act	TMEM16A inh	PKA-R2B activ	ANO1 activ	PKA-R1A act	CHT block	CHT block conf	HEK293 MPD ctr
O=C1NC(=O)C(=Cc2coc3ccccc3c2=O)C(=O)N1	i	i	-9	i	1	-9.5*	46%*	i
Cc1ccccc1-n1c(O)c(/C=C2/C(c3ccccc3)=Nc3ccccc32)c(=O)[nH]c1=O	i	i	-6	i	-12	-5.2*	53%*	i
CC(C)N=C(NC(C)C)N1CC1	.	.	-5	.	-8	.	.	.
CC1=NCCc2c1[nH]c1ccccc21	i	i	-1	i	-8	-7.8*	34%*	i
CC[N+](CC)(CC#CCO)CC#Cc1ccccc1	i	i	8	i	-3	-8.6*	35%*	i
CC1([N+](=O)[O-])COP(=O)(Nc2ccccc2F)OC1 (stereo not drawn)	.	.	1	i	-6	.	.	.
Oc1ccc2c3c1OC1c4[nH]c5ccccc5c4C[C@@]4(O)C(C2)N(CC2CC2)CC[C@]314 (stereo partly drawn)	.	.	0	i	1	.	.	.
c1ccc2c(CN3CCCCCC3)c[nH]c2c1	i	i	-10	i	0	-6*	37%*	i
Cc1ccc(OCCSC2=NN2c2cc(C)nc(N)n2)cc1	i	i	-5	i	-2	-11*	23%*	i
CCNC(=O)C1OC(n2cnc3c(N)ncnc32)C(O)C1O (stereo not drawn)	i	i	2	i	-2	-6.7*	33%*	i
C(#CCN1CCOCC1)COCC#Cc1ccccc1	i	i	9	i	1	i	.	.
